# Data taken from PubChem BioAssay (NCATS).
# Unmarked numbers belong to inactive results. Records with an inconclusive call do not appear. Activity calls are given as the source filed them. Unless noted, calls come from the whole dose curve; as a rule, active = well fitted curve in either direction with a large enough effect (not every such curve was filed as active); inconclusive = small, poorly fitted or top-dose-only effect, or another doubt; inactive = flat fitted curve, though single readings scatter.
# Key:
# [1] = target: Lysosomal acid glucosylceramidase (Homo sapiens) (UniProt P04062); test: Glucocerebrosidase-p2 (AID 348; in the data active = potency below about 10 µM; note: potency is the fitted concentration of half-maximal effect); details: purified GBA, blue fluorogenic substrate, 40 min
# Lysosomal acid glucosylceramidase (Homo sapiens), sequence (P04062 whole entry, looked up): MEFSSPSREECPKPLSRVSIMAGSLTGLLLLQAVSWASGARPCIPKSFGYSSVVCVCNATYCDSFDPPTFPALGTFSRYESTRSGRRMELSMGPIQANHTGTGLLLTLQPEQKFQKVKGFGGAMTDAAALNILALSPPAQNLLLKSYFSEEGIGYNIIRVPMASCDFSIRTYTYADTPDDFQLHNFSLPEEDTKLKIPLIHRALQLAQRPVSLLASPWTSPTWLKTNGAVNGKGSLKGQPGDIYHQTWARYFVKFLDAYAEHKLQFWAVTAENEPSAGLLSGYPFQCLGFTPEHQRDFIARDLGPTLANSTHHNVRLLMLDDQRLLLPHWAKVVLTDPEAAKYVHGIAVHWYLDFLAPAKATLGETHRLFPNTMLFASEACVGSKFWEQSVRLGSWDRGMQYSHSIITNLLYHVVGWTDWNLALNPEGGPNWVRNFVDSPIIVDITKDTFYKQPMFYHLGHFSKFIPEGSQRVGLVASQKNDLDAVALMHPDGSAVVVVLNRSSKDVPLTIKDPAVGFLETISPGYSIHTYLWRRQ
# How it was run: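 Normal human glucocerebrosidase (0.2 nM) with blue fluorogenic substrate (80 uM final) in citrate/phosphate pH 5.9 with 10mM sodium taurocholate, 0.01% tween-20; 40 min RT, NaOH/glycine stop; fluorescence Ex 365/Em 440; AC50 from a titration from 0.6 nM upwards.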
# [2] = AP1 Signaling Pathway (AID 357); details: ME-180 AP-1-bla reporter, EGF-induced, beta-lactamase ratio, 5 h; at 7.69 µM (top of the series) unless noted; note: % is set by controls: 0 for no effect and ±100 for the full control effect
# How it was run: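 In this screen, ME-180 cells in Opti-MEM with 0.5% dialyzed FBS received EC50 EGF and compound titrations for 5 h. AP-1 reporter beta-lactamase was detected via CCF4 ratio, giving AC50 for positive and negative modulators.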
# [3] = target: Cytochrome P450 1A2 (Homo sapiens) (UniProt P05177); test: p450-cyp1a2 (AID 410; calls by dose curve; note: potency is the fitted concentration of half-maximal effect;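 for activity change, negative = inhibition: -100% = full effect of reference inhibitor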)
# Cytochrome P450 1A2 (Homo sapiens), sequence (P05177 whole entry, looked up): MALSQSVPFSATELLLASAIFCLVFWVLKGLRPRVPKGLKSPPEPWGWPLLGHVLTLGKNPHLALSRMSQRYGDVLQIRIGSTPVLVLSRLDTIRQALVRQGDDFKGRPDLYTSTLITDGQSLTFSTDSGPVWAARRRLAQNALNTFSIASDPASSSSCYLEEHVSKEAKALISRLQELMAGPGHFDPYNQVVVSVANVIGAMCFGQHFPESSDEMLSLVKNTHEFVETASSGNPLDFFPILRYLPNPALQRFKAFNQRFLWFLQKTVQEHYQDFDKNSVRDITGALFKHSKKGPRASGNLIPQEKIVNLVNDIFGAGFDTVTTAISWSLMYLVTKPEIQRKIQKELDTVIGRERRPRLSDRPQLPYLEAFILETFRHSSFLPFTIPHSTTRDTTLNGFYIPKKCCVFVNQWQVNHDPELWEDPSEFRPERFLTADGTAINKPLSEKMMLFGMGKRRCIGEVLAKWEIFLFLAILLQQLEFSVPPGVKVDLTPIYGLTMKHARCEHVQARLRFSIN
# How it was run: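 O-Demethylation of luciferin 6' methyl ether by human CYP1A2 is monitored as luciferase luminescence. Substrate sits at Km (100uM); enzyme is 20nM. Values are scaled to 57 uM furafylline as maximal inhibition.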
# [4] = NFAT Signaling Pathway (AID 444); details: Jurkat NFAT-bla M1, carbachol, beta-lactamase ratio, 5 h; at 7.69 µM (top of the series) unless noted;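 note: carbachol stimulus at about its EC50 of 1 µM final; % is set by controls: 0 for no effect and ±100 for the full control effect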
# How it was run: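 Jurkat cells carrying an NFAT-driven β-lactamase reporter and co-transfected muscarinic M1 receptor were treated with compound plus carbachol (1 uM final, an EC50 level) for 5 h at 37 °C. CCF4 loading followed for 1 h at RT; 460/530 nm ratio gave %activity.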
# [5] = Stat Signaling Pathway (AID 446); details: ME-180 (cervical carcinoma) SIE beta-lactamase reporter, IL-6 stimulated, 5 h; at 7.69 µM (top of the series) unless noted;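 note: ME-180 cervical cancer cells given 40 pM IL-6 alongside compound; SIE-controlled beta-lactamase reporter measured as 460/530 nm FRET emission ratio; % is set by controls: 0 for no effect and ±100 for the full control effect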
# How it was run: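 Normalization used AC90 stimulation (300 pM IL-6) and AC90 inhibition (125 nM pan-JAK inhibitor at 40 pM IL-6). The underlying signal is SIE-driven beta-lactamase in ME-180 cells after 5 h IL-6 exposure with compound.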
# [6] = target: Glucocorticoid receptor (Homo sapiens) (UniProt P04150); test: GR-GFP Redistribution (AID 450;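 active = compounds whose dose series gives a full or clear partial fitted curve of increased nuclear translocation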; note: potency is the fitted concentration of half-maximal effect); details: U2OS GR-GFP nuclear translocation, laser cytometry, 2 h
# Glucocorticoid receptor (Homo sapiens), sequence (P04150 whole entry, looked up, the tested form may be a part): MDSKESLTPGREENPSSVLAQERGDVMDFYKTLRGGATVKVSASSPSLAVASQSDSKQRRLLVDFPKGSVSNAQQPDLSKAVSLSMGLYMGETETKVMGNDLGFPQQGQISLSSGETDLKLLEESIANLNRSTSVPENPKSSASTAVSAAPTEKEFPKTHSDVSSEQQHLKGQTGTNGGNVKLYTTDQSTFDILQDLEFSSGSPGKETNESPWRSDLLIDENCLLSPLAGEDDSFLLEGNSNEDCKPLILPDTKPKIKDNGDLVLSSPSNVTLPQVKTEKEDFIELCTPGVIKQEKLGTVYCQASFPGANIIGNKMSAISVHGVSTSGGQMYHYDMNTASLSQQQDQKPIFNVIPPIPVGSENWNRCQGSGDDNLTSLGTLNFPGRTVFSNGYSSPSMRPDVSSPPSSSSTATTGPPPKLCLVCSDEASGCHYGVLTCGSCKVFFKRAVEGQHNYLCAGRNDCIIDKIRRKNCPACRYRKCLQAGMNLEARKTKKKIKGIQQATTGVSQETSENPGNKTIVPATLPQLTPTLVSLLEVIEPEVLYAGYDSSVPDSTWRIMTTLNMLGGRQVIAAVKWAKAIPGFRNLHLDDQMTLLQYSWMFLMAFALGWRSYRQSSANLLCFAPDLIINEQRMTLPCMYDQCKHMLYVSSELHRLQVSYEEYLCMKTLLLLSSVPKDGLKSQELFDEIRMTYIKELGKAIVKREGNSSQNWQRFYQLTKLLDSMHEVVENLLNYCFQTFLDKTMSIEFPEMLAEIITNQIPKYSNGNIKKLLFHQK
# [7] = target: Glucocorticoid receptor (Homo sapiens) (UniProt P04150); test: GR-EFC Redistribution (AID 451; calls by dose curve; note: potency is the fitted concentration of half-maximal effect); details: CHO-K1 GR-EFC translocation, beta-gal luminescence, 2 h
# How it was run: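 CHO-K1 cells stably expressing nuclear-localized β-gal enzyme acceptor and GR fused C-terminally to the enzyme donor fragment; ligand-driven nuclear translocation restores β-gal by complementation. Compounds titrated up to 46 uM final, 2 h at 37 °C; luminescence read.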
# [8] = target: Mitogen-activated protein kinase 10 (Mus musculus) (UniProt Q61831); test: JNK3 AlphaScreen Assay (AID 530);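 note: kinase came from lysate of stimulated human HepG2 cells; signal reports phosphorylation of biotinylated GST-cJun 1-79 at Ser73 with 10 µM ATP; % is set by controls: 0 for no effect and ±100 for the full control effect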
# How it was run: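 Phosphorylation of biotinylated GST-cJun(1-79) at Ser73 is measured by AlphaScreen proximity luminescence. Enzyme is JNK3 in HepG2 lysates activated with interleukin-1beta and tumor necrosis factor alpha; ATP is 10 uM final.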
# [9] = target: 3',5'-cyclic-AMP phosphodiesterase 4B (Homo sapiens) (UniProt Q07343); test: qHTS Assay for Inhibitors of PDE-IV (AID 607; active = well fitted activation curve with a large enough effect in the main read-out, with a control signal flat, not every such curve was filed as active; note: % of control where 0% means no effect)
# 3',5'-cyclic-AMP phosphodiesterase 4B (Homo sapiens), sequence (Q07343 whole entry, looked up): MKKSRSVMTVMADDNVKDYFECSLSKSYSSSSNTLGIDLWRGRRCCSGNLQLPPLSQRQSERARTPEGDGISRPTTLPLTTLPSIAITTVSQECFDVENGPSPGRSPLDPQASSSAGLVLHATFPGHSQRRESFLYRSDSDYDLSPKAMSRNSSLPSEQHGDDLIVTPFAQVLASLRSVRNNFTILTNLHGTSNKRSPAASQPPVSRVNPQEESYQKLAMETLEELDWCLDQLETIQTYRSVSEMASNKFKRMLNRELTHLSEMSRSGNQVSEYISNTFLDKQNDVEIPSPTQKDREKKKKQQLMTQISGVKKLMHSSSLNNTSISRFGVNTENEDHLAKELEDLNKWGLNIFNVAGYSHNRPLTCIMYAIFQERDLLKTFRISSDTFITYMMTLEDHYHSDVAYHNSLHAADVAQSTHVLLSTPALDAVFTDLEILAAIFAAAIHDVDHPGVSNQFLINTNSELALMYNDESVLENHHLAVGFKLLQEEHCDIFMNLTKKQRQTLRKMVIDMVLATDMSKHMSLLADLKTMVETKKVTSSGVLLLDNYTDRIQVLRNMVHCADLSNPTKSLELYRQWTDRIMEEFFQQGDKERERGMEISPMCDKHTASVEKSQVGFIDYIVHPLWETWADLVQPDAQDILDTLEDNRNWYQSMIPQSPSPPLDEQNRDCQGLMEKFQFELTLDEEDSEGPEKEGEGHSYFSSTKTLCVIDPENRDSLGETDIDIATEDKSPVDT
# How it was run: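 HEK293 ACTOne cells with CNG channel (1000/well), endogenous PDE4; membrane potential dye, compounds up to 22.9 uM final. Fluorescence Ex 535/Em 590; RO 20-1724 (100 uM final) as reference.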
Compound,Potency [1] [µM],"activity change, negative = inhibition [2] [%]","activity change, negative = inhibition [3]","activity change, negative = inhibition [4] [%]","activity, negative = inhibition [5] [%]",Potency [6] [µM],Potency [7] [µM],Potency [8],Potency [9],Potency [3]
O=S(=O)(O)[C@@H](CO)c1ccccc1 (tested in a mixture with another compound),> 11.4,-0.645,-1.9% [at 2.29 µM],3.56,-7.29,> 46,> 9.22,inactive,inactive,
O=S(=O)(O)c1cc(N=[N+]([O-])c2cc(S(=O)(=O)O)c3ccccc3c2)cc2ccccc12,> 11.4,5.38,,8.26,-2.62,> 46,> 9.22,inactive,inactive,1.26 µM (active)
O=C1CCC(c2ccccc2)(c2ccccc2)CC1,> 11.4,5.18,,-2.6,1.75,> 46,> 9.22,inactive,,inactive
Cc1cccc2c1Oc1ccccc1[C@@H]2NC(=O)c1ccc([N+](=O)[O-])cc1,> 11.4,0.106,,-2.92,-4.56,> 46,> 9.22,inactive,inactive,1 µM (active)
Nc1ccc(N=Nc2c(S(=O)(=O)O)cc3ccccc3c2S(=O)(=O)O)cc1,> 11.4,-5.64,-20.9% [at 2.29 µM],11.9,6.7,> 46,> 9.22,inactive,inactive,
O=C(O)C[C@H](Cc1ccc2c(c1)OCO2)C(=O)O,> 11.4,2.2,,-29.5,-2.05,> 46,> 9.22,inactive,inactive,inactive
O=C(O)C12CC3(C(=O)O)CC(C(=O)O)(CC(C(=O)O)(C1)C3=O)C2=O,> 11.4,-2.38,-4.3% [at 2.29 µM],6.84,4.13,> 46,> 9.22,inactive,inactive,
NC(=O)NC(=O)[C@H]1CCCC[C@@H]1C(=O)O,> 11.4,7.05,,-5.46,17.8,> 46,> 9.22,inactive,inactive,inactive
O=C(NNC(=O)c1ccncc1)c1ccncc1,> 11.4,4.63,,6.39,2.81,> 46,> 9.22,inactive,inactive,inactive
C/C(=C\c1ccc(Cl)cc1)C(C)(C)C(=O)O,> 11.4,2.81,,-8.85,-7.44,> 46,> 9.22,inactive,inactive,inactive
OC[C@@H](O)CNc1ncnc2ccccc12,> 11.4,-1.31,,9.96,2.66,> 46,> 9.22,inactive,inactive,inactive
CCN(CC)C[C@@H](O)c1ccc2ccc3ccccc3c2c1,> 11.4,15.5,,16.1,13.3,> 46,> 9.22,inactive,inactive,0.794 µM (active)
Cc1ccc(S(=O)(=O)Nc2ccccc2C(=O)c2ccc(C)c(C)c2)cc1,> 11.4,5.46,,2.8,-2.64,> 46,> 9.22,inactive,inactive,0.631 µM (active)
